Test [1] concerns the target Rap guanine nucleotide exchange factor 3 (Homo sapiens) (UniProt O95398). Kind of test: Confirmatory qHTS for antagonist of cAMP-regulated guanine nucleotide exchange factor 3 (EPAC1) (AID 1645880). Also: potency is read from the fitted curve at half-maximal effect; nearly all actives have a fitted effect of over 55% in size. Put shortly: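 Nucleotide exchange uses 100 nM EPAC1, 250 nM RAP1B-BODIPY-GDP and 50 uM GDP, with compounds in a concentration-titration series. After 5 min at room temperature, fluorescence (480 nm ex/540 nm em) is read every 5 min for 30 min. Data are normalized to control ATA and DMSO.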

Test [2] shares this target. Put plainly: Confirmatory qHTS for agonist of cAMP-regulated guanine nucleotide exchange factor 3 (EPAC1) (AID 1645881).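 Also: EPAC1 catalysed release of BODIPY-GDP from Rap1B seen as fluorescence loss; nearly all actives have a fitted effect of over 75% in size.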
For test [3], the target named is Rap guanine nucleotide exchange factor 4 (Homo sapiens) (UniProt Q8WZA2). Put plainly: Confirmatory qHTS for agonist of cAMP-regulated guanine nucleotide exchange factor 4 (EPAC2) (AID 1645884).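 Also: nucleotide exchange releases bodipy-GDP from Rap1 and this lowers its fluorescence; nearly all actives have a fitted effect of over 65% in size.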
For test [4] the target is unchanged. Put plainly: Confirmatory qHTS for antagonist of cAMP-regulated guanine nucleotide exchange factor 4 (EPAC2) (AID 1645885). Also: nearly all actives have a fitted effect of over 25% in size.
The target of test [5] is Rap guanine nucleotide exchange factor 3 (Homo sapiens) (UniProt O95398). Put plainly: Counterscreen qHTS for antagonist of cAMP-regulated guanine nucleotide exchange factor 3 (EPAC1) (AID 1645888).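 Also: fluorescence loss as bound BODIPY-GDP is released from Rap1B.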 Put shortly:
(§1)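 Rap1B-BODIPY-GDP 250 nM + GDP 50 uM; cpds 7-pt, final 9.74 nM–152 uM (activator mode) or from 7.32 nM upwards (inhibitor mode); RT; FI 480/540 nm at 5 and 30 min, then ± cAMP, reread.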

For test [6] the target is unchanged. Put plainly: Counterscreen qHTS for agonist of cAMP-regulated guanine nucleotide exchange factor 3 (EPAC1) (AID 1645889). Also: nearly all actives have a fitted effect of over 40% in size. Put shortly:
as §1

Test [7] addresses Phospholipid hydroperoxide glutathione peroxidase GPX4 (Homo sapiens) (UniProt P36969). Put plainly: Primary qHTS Assay for Inhibitors of Recombinant Selenoprotein Glutathione Peroxidase 4 (GPX4) (AID 1845192). Also: series mostly up to about 50 µM; nearly all actives have a fitted effect of over 65% in size. An outline of the steps:
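NADPH consumption, followed by fluorescence at 340/450 nm between 0 and 15 min, reports GPX4 activity via coupled glutathione reductase (100 nM). Enzyme 200 nM was pre-exposed to compound 30 min; 0.5 mM cumene hydroperoxide and 1 mM GSH served as substrates.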

A short description of test [8]: Primary qHTS for inhibitors of nuclear receptor binding SET domain protein 2 (NSD2) in an isogenic RCH-ACV NSD2 p.E1099K mutant (9B) (AID 1645876). Also: nearly all actives have a fitted effect of over 70% in size.
The nature of test [9]: Primary qHTS for inhibitors of nuclear receptor binding SET domain protein 2 (NSD2) in an RCH-ACV wild type WT cells (2C) (AID 1645877). Also: nearly all actives have a fitted effect of over 70% in size.
The nature of test [10]: qHTS for Inhibitors of Ubiquitin-specific Protease USP2a Using CHOP2 as the Reporter: K633 Counterscreen (AID 652168). Also: series mostly up to about 57 µM. Put shortly: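 Cell-free interference counterscreen without USP2a: compounds pinned into enzyme-free buffer (20 mM Tris pH 8, 2 mM beta-mercaptoethanol, 0.05% Chaps), then DiUb K48-4IQF substrate added (100 nM stock); fluorescence read kinetically, Ex 525/Em 598.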

Test [11] addresses Ubiquitin carboxyl-terminal hydrolase 2 (Homo sapiens) (UniProt O75604). Kind of test: qHTS for Inhibitors of Ubiquitin-specific Protease USP2a Using CHOP2 as the Reporter: K484 Substrate (AID 652173).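 Also: cleavage of internally quenched K48 di-ubiquitin substrate measured as rising fluorescence over time; potency is read from the fitted curve at half-maximal effect; nearly all actives have a fitted effect of over 70% in size.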 As to conditions: USP2 cleavage of DiUb K48 IQF substrate, fluorescence. Put shortly:
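USP2 (dispensed at 5 nM) was pinned with compounds, then DiUb K48 internally quenched fluorescent substrate (dispensed at 100 nM) was added. The buffer was 20 mM Tris pH 8, 2 mM beta-mercaptoethanol and 0.05% CHAPS. Cleavage was read kinetically as rising fluorescence, Ex 525/Em 598.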

The target in test [12] is N-terminal Xaa-Pro-Lys N-methyltransferase 1 (Homo sapiens) (UniProt Q9BV86). Kind of test: Confirmatory qHTS for Inhibitors of N-terminal methyltransferase 1 (NTMT1): MTaseGlo Assay (AID 1645874). Also: potency is read from the fitted curve at half-maximal effect; nearly all actives have a fitted effect of over 65% in size. An outline of the steps:
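Luminescent MTase-Glo read-out of SAH. 125 nM NTMT1, 100 uM SAM, 1 uM SPKRIA substrate, 30 min RT reaction after 15 min compound preincubation. Normalized to no-enzyme and DMSO controls; Hill fit.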

Inconclusive results are not listed. Activity calls are given as the source filed them. Calls follow the shape of the dose curve; as a rule, active = well fitted curve in the direction sought with a large enough effect; inconclusive = small, poorly fitted or top-dose-only effect, or another doubt; inactive = no such curve, though single readings can be large; an effect the other way counts as inactive or inconclusive.

Sequence of Rap guanine nucleotide exchange factor 4 (Homo sapiens) (Q8WZA2 whole entry, looked up): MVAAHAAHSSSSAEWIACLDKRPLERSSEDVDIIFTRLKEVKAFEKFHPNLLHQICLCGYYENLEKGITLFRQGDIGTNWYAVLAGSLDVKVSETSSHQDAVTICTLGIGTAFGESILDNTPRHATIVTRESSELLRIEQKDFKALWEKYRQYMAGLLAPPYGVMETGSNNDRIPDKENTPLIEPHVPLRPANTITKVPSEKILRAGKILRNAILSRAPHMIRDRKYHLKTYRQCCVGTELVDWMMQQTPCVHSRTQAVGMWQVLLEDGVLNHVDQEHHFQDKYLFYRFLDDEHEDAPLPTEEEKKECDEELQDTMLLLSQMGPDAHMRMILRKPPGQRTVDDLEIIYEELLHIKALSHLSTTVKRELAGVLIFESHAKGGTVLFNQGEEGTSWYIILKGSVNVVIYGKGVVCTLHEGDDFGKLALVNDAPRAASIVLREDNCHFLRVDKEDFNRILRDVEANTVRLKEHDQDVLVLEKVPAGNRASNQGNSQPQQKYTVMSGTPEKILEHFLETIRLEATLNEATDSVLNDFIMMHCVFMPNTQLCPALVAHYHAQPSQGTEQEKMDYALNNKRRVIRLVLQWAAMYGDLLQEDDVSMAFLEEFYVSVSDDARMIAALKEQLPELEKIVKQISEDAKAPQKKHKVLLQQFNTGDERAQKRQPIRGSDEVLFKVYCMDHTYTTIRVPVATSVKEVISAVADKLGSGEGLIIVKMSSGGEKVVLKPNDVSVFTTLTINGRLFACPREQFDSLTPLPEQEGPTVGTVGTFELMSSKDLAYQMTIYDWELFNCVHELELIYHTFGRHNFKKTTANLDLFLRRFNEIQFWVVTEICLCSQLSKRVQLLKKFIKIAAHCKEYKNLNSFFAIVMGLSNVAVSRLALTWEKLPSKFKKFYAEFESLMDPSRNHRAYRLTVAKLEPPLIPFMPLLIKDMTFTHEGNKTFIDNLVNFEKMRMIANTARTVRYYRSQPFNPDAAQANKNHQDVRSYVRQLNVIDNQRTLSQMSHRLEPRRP
Sequence of Rap guanine nucleotide exchange factor 3 (Homo sapiens) (O95398 whole entry, looked up): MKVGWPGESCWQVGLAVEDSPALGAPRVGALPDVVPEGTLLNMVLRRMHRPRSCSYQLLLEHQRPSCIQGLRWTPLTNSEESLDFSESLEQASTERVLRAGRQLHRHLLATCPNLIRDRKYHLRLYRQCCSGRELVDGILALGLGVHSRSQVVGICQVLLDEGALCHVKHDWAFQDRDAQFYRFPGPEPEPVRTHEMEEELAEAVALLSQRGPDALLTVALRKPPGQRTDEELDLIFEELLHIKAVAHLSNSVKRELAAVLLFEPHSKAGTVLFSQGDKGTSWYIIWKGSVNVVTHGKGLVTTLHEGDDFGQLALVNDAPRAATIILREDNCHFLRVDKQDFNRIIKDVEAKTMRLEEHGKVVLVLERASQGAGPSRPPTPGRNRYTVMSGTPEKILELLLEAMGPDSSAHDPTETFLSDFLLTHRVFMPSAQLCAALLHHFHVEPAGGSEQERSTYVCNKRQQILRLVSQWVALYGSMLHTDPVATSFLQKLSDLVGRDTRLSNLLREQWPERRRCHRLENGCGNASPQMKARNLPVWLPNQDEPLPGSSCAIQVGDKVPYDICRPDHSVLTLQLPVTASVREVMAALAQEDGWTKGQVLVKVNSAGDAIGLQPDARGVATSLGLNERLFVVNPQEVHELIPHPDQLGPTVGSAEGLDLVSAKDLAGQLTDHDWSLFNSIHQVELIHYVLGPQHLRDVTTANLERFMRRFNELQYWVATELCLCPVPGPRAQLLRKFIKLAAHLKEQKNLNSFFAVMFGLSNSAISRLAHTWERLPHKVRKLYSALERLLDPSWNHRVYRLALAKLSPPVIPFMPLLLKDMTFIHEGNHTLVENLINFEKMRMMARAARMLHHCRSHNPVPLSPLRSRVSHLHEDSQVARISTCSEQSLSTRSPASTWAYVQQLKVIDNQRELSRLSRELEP
Sequence of N-terminal Xaa-Pro-Lys N-methyltransferase 1 (Homo sapiens) (Q9BV86 whole entry, looked up): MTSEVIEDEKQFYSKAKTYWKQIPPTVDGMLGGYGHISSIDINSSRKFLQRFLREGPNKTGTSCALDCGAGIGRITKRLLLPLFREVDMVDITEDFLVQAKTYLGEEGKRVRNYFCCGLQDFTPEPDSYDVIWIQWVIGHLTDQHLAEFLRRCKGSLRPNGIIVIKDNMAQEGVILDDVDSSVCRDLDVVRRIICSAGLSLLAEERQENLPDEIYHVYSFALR
Sequence of Phospholipid hydroperoxide glutathione peroxidase GPX4 (Homo sapiens) (P36969 whole entry, looked up): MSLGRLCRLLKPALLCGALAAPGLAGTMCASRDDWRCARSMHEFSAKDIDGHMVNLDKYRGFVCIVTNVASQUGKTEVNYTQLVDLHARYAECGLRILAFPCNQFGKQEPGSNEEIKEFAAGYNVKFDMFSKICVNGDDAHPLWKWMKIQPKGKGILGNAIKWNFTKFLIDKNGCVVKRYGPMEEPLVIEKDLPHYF
Sequence of Ubiquitin carboxyl-terminal hydrolase 2 (Homo sapiens) (O75604 whole entry, looked up): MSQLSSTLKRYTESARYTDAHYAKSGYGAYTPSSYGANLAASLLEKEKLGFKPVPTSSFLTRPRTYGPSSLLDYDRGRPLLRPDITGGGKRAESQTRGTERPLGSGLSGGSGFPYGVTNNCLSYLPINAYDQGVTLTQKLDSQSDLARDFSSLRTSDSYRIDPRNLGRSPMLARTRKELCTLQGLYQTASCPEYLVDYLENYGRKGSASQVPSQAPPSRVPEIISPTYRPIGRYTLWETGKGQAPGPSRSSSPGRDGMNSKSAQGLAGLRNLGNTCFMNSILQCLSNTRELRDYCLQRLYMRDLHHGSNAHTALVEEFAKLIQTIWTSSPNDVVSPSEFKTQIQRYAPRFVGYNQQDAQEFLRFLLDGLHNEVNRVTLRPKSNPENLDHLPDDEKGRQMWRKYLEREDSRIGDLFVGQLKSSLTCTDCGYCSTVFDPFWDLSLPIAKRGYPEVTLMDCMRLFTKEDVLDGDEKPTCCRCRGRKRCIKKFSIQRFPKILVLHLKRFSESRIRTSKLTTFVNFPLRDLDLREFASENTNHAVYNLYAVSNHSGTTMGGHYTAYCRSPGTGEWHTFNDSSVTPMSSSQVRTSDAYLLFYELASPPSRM

Take `COc1ccccc1NC(=O)CSc1nc(-c2ccc(C(C)(C)C)cc2)c(C#N)c(=O)[nH]1`: in [1], the Potency is 67.5 µM (active). In addition, the Potency result in [2], in test [3], in test [5] and in test [6] was “inactive” each time. In [4], the outcome is “inactive [at 12.7 µM]”.
`CC(C)(C)c1ccc(-c2nc(SCC(=O)Nc3ccc(Cl)cc3)[nH]c(=O)c2C#N)cc1`: the Potency result in test [2], in test [3], in test [4], in test [5] and in [6] was “inactive” each time.
Regarding `CCN(CC)C(=O)[C@]1(c2ccccc2)C[C@H]1CN`, the Potency entry in [7] was “inactive”.
As for `Cc1cn(C2C[C@H](O)[C@@H](CO)O2)c(=O)[nH]c1=O` (stereo partly drawn), the Potency result in [8] and in [9] was “inactive” throughout.
As for `Cc1ccc(S(=O)(=O)Nc2cnccc2C(=O)Nc2nc(-c3cccc(C)c3)cs2)cc1`, the compound was classed as inactive in [10]. Further, the Potency is 1.37 µM (active) in [11] and 17.3 µM (active) in test [12].
Turning to `O=C1NC(=O)/C(=C/c2ccc(-c3ccc(F)cc3)o2)S1`, the Potency result in [8] was “inactive”.

The values are drawn from PubChem BioAssay (NCATS).
